PubChem BioAssay (NCATS)
Values joined by “and” are separate entries in the source; they are usually repeats but may differ in a detail not shown here. Equal entries are not always repeated. Records with an inconclusive call do not appear. Active and inactive are the calls of the source. Unless noted, calls come from the whole dose curve; as a rule, active = well fitted curve in the direction sought with a large enough effect; inconclusive = small, poorly fitted or top-dose-only effect, or another doubt; inactive = no such curve, though single readings can be large; an effect the other way counts as inactive or inconclusive.

Legend:
[1] = Cell Viability - BJ (AID 421; calls by dose curve;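 note: potency is the fitted concentration of half-maximal effect; cells exposed to compound for 40 hours at 37 °C before readout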); conditions: BJ fibroblast viability, qHTS
Outline: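 Luminescent ATP signal (CellTiter-Glo, 20 min at room temperature) served as the read-out of viable BJ cells after 40 hours of compound treatment. Responses were scaled between DMSO and 100 uM tamoxifen, and AC50 values were obtained by Hill modeling.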

[2] = Cell Viability - Jurkat (AID 426;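 active = dose-dependent loss of cell ATP signal giving a full or clear fitted curve, ranked by lower potency value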;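 note: potency is the fitted concentration of half-maximal effect; cells exposed to compound for 40 hours at 37 °C before ATP read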); conditions: qHTS
Outline: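 Cytotoxicity was scored as loss of cellular ATP, measured by luciferase-based luminescence, in Jurkat clone E6-1 cells after 40 h compound treatment; tamoxifen and doxorubicin served as positive controls.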

[3] = Cell Viability - Hek293 (AID 427;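 active = compounds whose dose-response curve shows a full or clear partial loss of cell viability, called from curve shape rather than a numeric limit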;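 note: potency is the fitted concentration of half-maximal effect; cells exposed to compound for 40 hours at 37 °C before reading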); conditions: qHTS
Outline: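 Luminescent ATP read-out (CellTiter-Glo, 20 min RT) after 40 hr compound exposure at 37 °C in complete medium. Signal normalized to DMSO (basal) and 100 uM tamoxifen (100% inhibition); concentration-response fitted with the standard Hill equation to give AC50.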

[4] = Cell Viability - HepG2 (AID 433; calls by dose curve;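 note: potency is the fitted concentration of half-maximal effect; potency for ATP loss meaning cytotoxicity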); conditions: qHTS
Outline: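 Cytotoxicity is scored as loss of intracellular ATP in HepG2 cells exposed to compounds for 40 h. Concentration-response curves, normalized to DMSO and 100 uM tamoxifen, give AC50 values.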

[5] = Cell Viability - MRC5 (AID 434; calls by dose curve;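 note: potency is the fitted concentration of half-maximal effect; cells exposed to compound for 40 hours at 37 °C; potency reflects cytotoxicity seen as loss of intracellular ATP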); conditions: MRC5 lung fibroblast viability, qHTS
Outline: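 ATP luminescence read-out (CellTiter-Glo, 20 min RT) after 40 hr, 37 °C compound exposure of 1500 MRC5 cells/well. Data normalized to DMSO (basal) and 100 uM tamoxifen (100% inhibition); AC50 from standard Hill equation.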

[6] = Cell Viability - SK-N-SH (AID 435; calls by dose curve;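 note: potency is the fitted concentration of half-maximal effect; compound exposure lasted 40 h at 37 °C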); conditions: SK-N-SH neuroblastoma cell viability qHTS
Outline: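 Cells seeded at 1500 per well and incubated 5 hr at 37 °C. Compound added, then 40 hr at 37 °C. CellTiter-Glo added, 20 min at room temperature, luminescence read.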

[7] = Cell Viability - N2a (AID 540); conditions: N2a mouse neuroblastoma cell viability; activity change, negative = cytotoxicity: at 92.2 µM (top of the series);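 note: cells exposed to compound for 40 h at 37 °C; plate controls were DMSO alone for no effect and tamoxifen control for full effect; nearly all actives have a fitted effect of over 45% in size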
Outline: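 In this qHTS cytotoxicity screen, ATP-dependent luciferase luminescence reports viable N2a cells after a 40 hr compound exposure in complete culture medium. Potencies are AC50 values from standard Hill equation fits.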

[8] = Cell Viability - NIH 3T3 (AID 541); conditions: NIH 3T3 cell viability, qHTS; activity change, negative = cytotoxicity: at 92.2 µM (top of the series);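 note: plate controls were DMSO alone for no effect and tamoxifen positive control for full effect; nearly all actives have a fitted effect of over 25% in size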
Outline: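 In this cytotoxicity screen, acute toxicity is scored as an ATP drop measured by CellTiter-Glo in NIH 3T3 fibroblasts following a 40 hr, 37 °C incubation with compound.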

[9] = Cell Viability - HUV-EC-C (AID 542); note: % is set by controls: 0 for no effect and ±100 for the full control effect; nearly all actives have a fitted effect of over 35% in size
Outline: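 Concentration-dependent ATP loss in HUV-EC-C cells is the measure. Exposure lasts 40 hr at 37 °C; luminescence follows CellTiter-Glo addition, and Hill fits give AC50.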

[10] = Cell Viability - H-4-II-E (AID 543); note: % is set by controls: 0 for no effect and ±100 for the full control effect; nearly all actives have a fitted effect of over 35% in size
Outline: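 AC50 from Hill-modelled qHTS concentration-response curves. H-4-II-E rat hepatoma cells in complete medium, 40 hr exposure at 37 °C, viability by CellTiter-Glo ATP luminescence.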

[11] = Cell Viability - SH-SY5Y (AID 544); conditions: SH-SY5Y neuroblastoma cell viability; viability change, negative = cytotoxic: at 92.2 µM (top of the series); note: nearly all actives have a fitted effect of over 55% in size
Outline: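 Quantitative HTS in SH-SY5Y neuroblastoma cells, 40 hr treatment at 37 °C, ATP content by luciferase luminescence; AC50 from Hill fits.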

[12] = Cell Viability - Renal Proximal Tubule (AID 545); conditions: renal proximal tubule cells viability, primary cells of rat origin; activity change, negative = cytotoxicity: at 91.7 µM (top of the series); note: nearly all actives have a fitted effect of over 40% in size
Outline: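 Cytotoxicity is scored as a concentration-dependent drop in cellular ATP in primary rat renal proximal tubule cells exposed for 40 hr. AC50 derives from Hill modelling.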

[13] = Cellular Toxicity (caspase-3) HepG2 (AID 654);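 note: cells exposed to compound for 16 hours before reading; 0% = DMSO alone and 100% = caspase signal from 100 µM tamoxifen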
Outline: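 Concentration-response AC50 values reflect caspase-3/7 induction in HepG2 cells after 16 hours of compound exposure, quantified by luminescence from liberated aminoluciferin and referenced to 100 uM tamoxifen as full stimulation.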

[14] = Cellular Toxicity (caspase-3) Jurkat (AID 655); conditions: Jurkat caspase-3 activation, luminescence; caspase-3 activation: at 92.2 µM (top of the series), DMSO = 0%, tamoxifen = 100%;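 note: cells exposed to compound for 16 h at 37 °C before reading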
Outline: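 Caspase 3/7 activation is scored as increased luminescence in Jurkat cells cultured with compound for 16 hours in complete medium. AC50 values come from Hill fits of qHTS concentration-response data normalized to DMSO and 100 uM tamoxifen controls.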

[15] = Cellular Toxicity (caspase-3) HUV-EC-C (AID 656)
Outline: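 Read-out: luminescence proportional to caspase 3/7 activity, measured 20 min after adding Caspase-Glo 3/7 reagent. Cells (HUV-EC-C) had received compound for 16 hr at 37°C. Increases relative to DMSO and 100 uM tamoxifen gave concentration-response AC50 values.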

[16] = Cellular Toxicity (caspase-3) SHSY5Y (AID 657)
Outline: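 Cells plated and incubated 5 h at 37 °C, dosed over a concentration range, incubated 16 h, then given Caspase-Glo 3/7 reagent for 1 h at room temperature before luminescence reading. Staurosporine (10 uM) defined full stimulation.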

[17] = Cellular Toxicity (caspase-3) BJ (AID 658); conditions: Potency: caspase-3 activation;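 note: 0% = DMSO basal and 100% = 10 µM staurosporine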
Outline: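 qHTS, BJ fibroblasts, 1000 cells/well; 5 hr preincubation, 16 hr compound, 37 °C; Caspase-Glo 3/7 reagent, 1 hr RT; luminescence. DMSO = 0%, 10 uM staurosporine = 100%. Hill-equation AC50.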

[18] = Cellular Toxicity (caspase-3) MRC-5 (AID 659);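 note: 0% = DMSO basal and 100% = 10 µM staurosporine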
Outline: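 MRC-5 fibroblasts, 1500/well; 16 h cpd, 37 °C; Caspase-Glo 3/7, 1 h RT; lumi read. Norm: DMSO = 0%, 10 uM staurosporine = 100%. Hill-fit AC50 from qHTS conc-response.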

[19] = Cellular Toxicity (caspase-3) Mesangial (AID 660); conditions: mesangial cells, normalized: DMSO 0%, 100 µM tamoxifen 100%; at 91.7 µM (top of the series);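 note: cells exposed to compound for 16 h before the caspase read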
Outline: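 AC50 values come from Hill-equation fits of caspase 3/7 activation, measured as Caspase-Glo luminescence in human glomerular mesangial cells exposed to compound for 16 h at 37 °C; 100% set by 100 uM tamoxifen.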

[20] = Cellular Toxicity (caspase-3) SK-N-SH (AID 661); conditions: SK-N-SH caspase-3 activation, qHTS; caspase-3 activation: at 91.7 µM (top of the series), DMSO as zero, staurosporine as full;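 note: 0% = DMSO basal and 100% = 10 µM staurosporine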
Outline: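 Apoptosis readout in SK-N-SH neuroblastoma: Caspase-Glo 3/7 luminescence following 16 hr treatment in complete culture medium. Normalization used DMSO and 10 uM staurosporine controls.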

[21] = Cellular Toxicity (caspase-3) H-4-II-E (AID 663); conditions: H-4-II-E rat hepatoma; Potency: caspase-3 activation; caspase-3 activation: at 92.2 µM (top of the series), scaled: DMSO 0%, 100 µM tamoxifen 100%;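 note: cells exposed to compound for 16 hr before readout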
Outline: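 H-4-II-E rat hepatoma, 1500 cells/well, 5 hr settle at 37 °C; compound 16 hr, 37 °C, complete medium; Caspase-Glo 3/7, 20 min RT; luminescence. DMSO = 0%, 100 uM tamoxifen = 100%; Hill-equation AC50.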

[22] = Cellular Toxicity (caspase-3) Hek293 (AID 664); conditions: HEK293 caspase-3 activation, DMSO = 0%, 100 µM tamoxifen = 100%; at 92.2 µM (top of the series);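 note: cells exposed to compound for 16 h at 37 °C before readout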
Outline: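 Apoptosis readout: Caspase-Glo 3/7 signal in human HEK293 cells following 16-hour compound incubation. Responses scaled between DMSO baseline and 100 uM tamoxifen.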

[23] = Cellular Toxicity (caspase-3) N2a (AID 665); conditions: Potency: caspase-3 activation;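 note: compound exposure lasted 16 h at 37 °C before readout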
Outline: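 Concentration-response qHTS: compound-induced caspase-3/7 luminescence in N2a cells (16 h, 37 °C), relative to DMSO and 10 uM staurosporine controls; AC50 obtained using the standard Hill equation.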

[24] = Cellular Toxicity (caspase-3) NIH 3T3 (AID 666);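 note: caspase signal read after 16 h compound exposure; 0% = DMSO basal and 100% = 100 µM tamoxifen stimulation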
Outline: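 Activity: caspase-3/7 induction, NIH 3T3 cells, 16 hr treatment at 37°C, luminescent Caspase-Glo detection; AC50 via Hill equation.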

[25] = Cellular Toxicity (caspase-3) Renal Proximal Tubule (AID 667);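 note: cells exposed to compound for 16 hours at 37 °C before detection; 0% = DMSO basal and 100% = 10 µM staurosporine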
Outline: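 In qHTS format, rat primary proximal tubule cells seeded at 1000 per well are exposed to compounds for 16 hours at 37 °C. An increase in Caspase-Glo 3/7 luminescence indicates caspase activation.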

[26] = Cell Viability - LYMP2-001 (AID 921);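 note: cells exposed to compound for 24 h at 37 °C; 0% = DMSO only and full inhibition = tetraoctylammonium bromide control wells; nearly all actives have a fitted effect of over 70% in size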
Outline: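 qHTS, 1536-well; lymphoblastoid cells, 24 hr compound, 37 C; ATP by CellTiter-Glo, 30 min RT; luminescence; Hill-fit AC50.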

[27] = MultiTox-Fluor Cytotoxicity Assay - LYMP1-001 - Dead Cells (AID 946);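 note: 0% = DMSO and 100% = tetraoctylammonium bromide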
Outline: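 AC50 from Hill fit of concentration-response; data normalized to DMSO (basal) and 15 uM tetraoctylammonium bromide (100%). LYMP1-001 lymphoblastoid cells, 2500/well, 16 hr compound at 37 C; dead-cell protease fluorescence, Ex/Em 485/520.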

[28] = Cell Viability - LYMP1-002 - Assay at 16 hr (AID 948);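 note: 0% = DMSO alone and full effect = 92 µM tetraoctylammonium bromide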
Outline: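 Acute cytotoxicity is scored as a concentration-dependent fall in intracellular ATP in a human lymphoblastoid line (LYMP1-002) after 16 hr compound exposure at 37 C, measured by luciferase luminescence.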

[29] = MultiTox-Fluor Cytotoxicity Assay - LYMP1-002 - Live Cells (AID 955); note: % is set by controls: 0 for no effect and ±100 for the full control effect
Outline: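 In this qHTS viability format, lymphoblastoid cells (LYMP1-002, human) received compound for 16 hr at 37 C. Fluorogenic GF-AFC cleavage by viable cells was detected at 405/510 nm after 1 h at room temperature.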

[30] = MultiTox-Fluor Cytotoxicity Assay - LYMP1-002 - Dead Cells (AID 960);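 note: 0% = DMSO and 100% = tetraoctylammonium bromide; nearly all actives have a fitted effect of over 60% in size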
Outline: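 Concentration-dependent increases in membrane-leaked protease activity are quantified in LYMP1-002 cells after 16 hr treatment; values are normalized against DMSO and tetraoctylammonium bromide (15 uM) controls and AC50 derived by Hill modeling.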

[31] = MultiTox-Fluor Cytotoxicity Assay - LYMP1-003 - Live Cells (AID 962);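 note: 0% = DMSO only and full loss = 92 µM tetraoctylammonium bromide; cytotoxic hits lower the live-cell protease signal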
Outline: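 Human lymphoblastoid line LYMP1-003 in complete culture medium, treated 16 hr with titrated compounds. Viable cells quantified via cell-permeant GF-AFC substrate fluorescence; AC50 derived by Hill fitting.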

[32] = Cell Viability - LYMP1-003 - Assay at 24 hr (AID 963);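 note: plate controls were DMSO only for no effect and tetraoctylammonium bromide positive control for full effect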
Outline: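 The lymphoblastoid line was treated with titrated compounds for 24 hours, and viable cell number estimated from luciferase-based ATP luminescence.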

[33] = Cell Viability - LYMP1-003 - Assay at 40 hr (AID 964); note: % is set by controls: 0 for no effect and ±100 for the full control effect; nearly all actives have a fitted effect of over 60% in size
Outline: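 Acute toxicity is scored as a concentration-dependent loss of intracellular ATP in LYMP1-003 cells (2500/well, complete medium) after 40 hr at 37 C, measured by CellTiter-Glo luminescence; AC50 values derive from standard Hill modelling.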

[34] = Cell Viability - LYMP2-003 (AID 965);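 note: cells exposed to compounds for 24 h before reading; 0% = DMSO only and full effect = 92 µM tetraoctylammonium bromide; nearly all actives have a fitted effect of over 50% in size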
Outline: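 Acute cytotoxicity is scored as a concentration-dependent drop in intracellular ATP, measured by luciferase luminescence in human lymphoblastoid cells treated for 24 hours at 37 C. AC50 values derive from Hill-equation modelling.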

[35] = Cell Viability - LYMP2-004 (AID 966);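 note: cells exposed to compound for 24 h; plate controls were DMSO only for no effect and tetraoctylammonium bromide control for full effect; nearly all actives have a fitted effect of over 65% in size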
Outline: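 Viable-cell number estimated from ATP luminescence (CellTiter-Glo) in 2500 human lymphoblastoid cells/well after 24 hr at 37 C with compound. AC50 fitted to the standard Hill equation.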

[36] = Cell Viability - LYMP2-009 (AID 968);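 note: cells exposed to compound for 24 h at 37 °C; 0% = DMSO alone and the full-kill end = tetraoctylammonium bromide at 92 µM; nearly all actives have a fitted effect of over 55% in size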
[37] = Cell Viability - LYMP2-011 (AID 969);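 note: 0% = DMSO only and full inhibition = 92 µM tetraoctylammonium bromide; nearly all actives have a fitted effect of over 60% in size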
Outline: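 Cells seeded at 2500 per well rest 5 hr before compound addition, then incubate 24 hr at 37 C. CellTiter-Glo reagent is added for 30 min at room temperature before luminescence detection.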

CN1[C@H]2CC(OC(=O)[C@H](CO)c3ccccc3)C[C@H]1[C@H]1O[C@H]12 (some centres not stated)
inactive: Potency [1] > 92 µM | Potency [2] > 92 µM | Potency [3] > 92 µM | Potency [4] > 92 µM | Potency [5] > 92 µM | Potency [6] > 92 µM | Potency [7] | Potency [8] | Potency [9] | Potency [10] | Potency [11] | Potency [12] | Potency [13] | Potency [14] | Potency [15] | Potency [16] | Potency [17] | outcome [18] | caspase-3 activation [19] -0.382% and 0.0869% | caspase-3 activation [20] -1.73% and -0.623% | caspase-3 activation [21] 0.771% and -1.21% | caspase-3 activation [22] -1.68% and 4.08% | Potency [23] | Potency [24] | outcome [25] | Potency [26] | Potency [27] | Potency [28] | Potency [29] | Potency [30] | Potency [31] | Potency [32] | Potency [33] | Potency [34] | Potency [35] | Potency [36] | Potency [37]
